About 1,300 (0.37%) of roughly 350,000 compounds were called active.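 The calls were made as follows: active = mean added fluorescence quench of at least 8% versus neutral control, with both replicates also reaching 8%; inconclusive = only one of the mean or replicate conditions met; inactive = mean below 8% and not both replicates reaching 8%.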 The entries come from a sample that favours actives as a whole.
Test: F508del CFTR correction, initial screen, CFBE line, single point (AID 720511);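 also: cells transiently co-express mutant CFTR-F508del with the halide-sensitive YFP; corrector assay measuring rescue of mutant channel to the surface after 24 h compound exposure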
Conditions: CFBE cells, YFP halide quenching, at 7.58 µM, stronger effect = higher value, % fluorescence drop versus neutral controls, stimulated with forskolin plus potentiator P3

Q: Which activity (quench increase) does the source give for `C[C@@H]1CN([C@H](C)CO)C(=O)Cc2cc(NC(=O)Nc3ccccc3)ccc2O[C@@H]1CN(C)Cc1ccc(C(F)(F)F)cc1` here?
A: 0.116% (inactive)

Q: Which activity (quench increase) does the source give for `C=CCNc1nc(Nc2ccc(Cl)cc2)nc(OC)n1` here?
A: 1.27% (inactive)

Q: Which activity (quench increase) does the source give for `NS(=O)(=O)c1ccc(CNC(=O)c2cnccn2)cc1` here?
A: 3.51% (inactive)

Q: Which activity (quench increase) does the source give for `CCc1cc(-c2nnn(CCC3COCCO3)c2CC)ccc1-c1cn(Cc2ccc3ccccc3c2)nn1` (centres undefined) here?
A: 8.99% (active)

Q: With `CCS(=O)(=O)N1CC2(CN(C(=O)c3ccc(F)cc3)[C@H](CO)c3c2c2ccc(OC)cc2n3C)C1` as the compound, how does the activity (quench increase) read?
A: 2.9% (inactive)

Q: With `CCCC(=O)Nc1ccc2c(c1)C(=O)N(C)C[C@@H](OC)[C@H](C)CN(C(C)=O)[C@H](C)CO2` as the compound, how does the activity (quench increase) read?
A: -1.19% (inactive)

Q: With `CCC(=O)c1ccc(OCC(=O)OCC(=O)N2CCc3ccccc3C2)cc1` as the compound, how does the activity (quench increase) read?
A: 33.2% (active)

Q: With `COc1ccc(C#Cc2ccc3c(c2)[C@]2(C(=O)N3)[C@H](C(=O)N3CCc4cc(OC)c(OC)cc4C3)[C@H]3C(=O)O[C@H](c4ccccc4)[C@H](c4ccccc4)N3[C@@H]2c2ccc(O)cc2)cc1` as the compound, how does the activity (quench increase) read?
A: -2.79% (inactive)

Q: For `O=C(C1CCOCC1)N1CC(=O)N2[C@H](CO)[C@@H](c3ccc(C#CC4CCCC4)cc3)[C@H]2C1`, which activity (quench increase) is on record?
A: -0.867% (inactive)

Q: With `CCCNC(=O)[C@@H]1[C@@H](CO)[C@@H]2Cn3c(cccc3=O)[C@H]1N2C(=O)Nc1cc(F)ccc1F` as the compound, how does the activity (quench increase) read?
A: -0.221% (inactive)

Q: For `COc1ccccc1-c1cc2nc(NCc3cccc(Cl)c3)ccn2n1`, which activity (quench increase) is on record?
A: 0.85% (inactive)

Q: With `C[C@@H](NC(=O)[C@@H]1[C@@H](CO)[C@@H]2Cn3c(ccc(C4=CCCCC4)c3=O)[C@@H]2N1C)c1ccccc1` as the compound, how does the activity (quench increase) read?
A: 1.82% (inactive)

Q: With `C[C@@H](O)C#Cc1ccc([C@@H]2[C@H]3CN(S(=O)(=O)c4ccccc4)CCCCN3[C@H]2CO)cc1` as the compound, how does the activity (quench increase) read?
A: 1.07% (inactive)

Q: With `COc1ccc(NC(=O)C2Cc3c(-c4ccc(Cl)cc4)ccnc3O2)cc1` (centres undefined) as the compound, how does the activity (quench increase) read?
A: -2.37% (inactive)

Q: With `COc1cccc(-c2ccc3c(c2)[C@H]2[C@H](CCN2C(=O)c2ccc(F)cc2)[C@@H](CO)N3)c1` as the compound, how does the activity (quench increase) read?
A: 1.42% (inactive)

Q: For `C[C@H]1CCCCO[C@@H](CN(C)Cc2ccccc2)[C@@H](C)CN([C@@H](C)CO)C(=O)c2cc(NC(=O)CCCN(C)C)ccc2O1`, which activity (quench increase) is on record?
A: -1.18% (inactive)

Q: Which activity (quench increase) does the source give for `O=S(=O)(Cc1ccc(Cl)cc1Cl)c1ccc(Cl)cc1` here?
A: 12.1% (active)

Q: For `O=C1c2ccccc2C(=O)N1CCC#Cc1ccc2cc(C3(O)CCCCC3)oc(=O)c2c1`, which activity (quench increase) is on record?
A: 4.94% (inactive)

Q: With `C[C@@H]1CN([C@@H](C)CO)C(=O)c2cc(NS(C)(=O)=O)ccc2O[C@@H]1CN(C)C(=O)Nc1ccc(F)cc1` as the compound, how does the activity (quench increase) read?
A: -3.43% (inactive)

Q: Which activity (quench increase) does the source give for `C[C@@H]1CN([C@@H](C)CO)S(=O)(=O)c2ccc(C#CCN(C)C)cc2O[C@@H]1CN(C)C(=O)CC1CC1` here?
A: 0.474% (inactive)

Q: Which activity (quench increase) does the source give for `C[C@@H]1CCCCO[C@H](CN(C)C(=O)CCC(F)(F)F)[C@@H](C)CN([C@@H](C)CO)C(=O)c2cc(NC(=O)c3ccncc3)ccc2O1` here?
A: 2% (inactive)

Q: For `CO[C@H]1CN(C)C(=O)c2ccc(NS(=O)(=O)c3ccccc3C)cc2OC[C@H](C)NC[C@H]1C`, which activity (quench increase) is on record?
A: -0.483% (inactive)

Q: Which activity (quench increase) does the source give for `Cc1cccc(C(=O)OCC(=O)NC(C)C2CC3CCC2C3)c1O` (centres undefined) here?
A: 25.6% (active)

Q: With `Cc1ccc(S(=O)(=O)Nc2ccc3c(c2)C(=O)N([C@@H](C)CO)C[C@@H](C)[C@H](CN(C)C(=O)NC(C)C)OCCCC[C@H](C)O3)cc1` as the compound, how does the activity (quench increase) read?
A: -0.752% (inactive)

Q: For `CN(C)CCN1CCN(c2cc(-c3cccc(Cl)c3)nc3ccnn23)CC1`, which activity (quench increase) is on record?
A: -1.38% (inactive)

Q: With `Clc1ccc(Nc2ccc3ccccc3n2)cc1` as the compound, how does the activity (quench increase) read?
A: 9.55% (active)

Q: With `Cc1ccc(S(=O)(=O)N[C@H]2CC[C@@H](CC(=O)N3CCc4ccccc4C3)O[C@H]2CO)cc1` as the compound, how does the activity (quench increase) read?
A: -3.27% (inactive)

Q: For `Oc1cccc(/C=N/Nc2ccc(Cl)nn2)c1O`, which activity (quench increase) is on record?
A: 13.3% (active)

Q: With `CCOc1ccc(NC(=O)c2ccc(NC(=O)COC(=O)c3ccc(NC(=O)CC#N)cc3)cc2)cc1` as the compound, how does the activity (quench increase) read?
A: -1.21% (inactive)

Q: Which activity (quench increase) does the source give for `COc1ccc(NC(=O)C/C(C)=N/NC(=O)c2cnccn2)cc1Cl` here?
A: 0.245% (inactive)

Q: For `COc1ccc(CNS(=O)(=O)c2cc(-c3cc(C)no3)ccc2C(C)C)cc1`, which activity (quench increase) is on record?
A: 10.7% (active)

Q: With `O=C(NCC[C@H]1CC[C@H](NC(=O)C2CC2)[C@@H](CO)O1)c1ccc(F)cc1` as the compound, how does the activity (quench increase) read?
A: 1.43% (inactive)

Q: With `Cc1cccc(N(C)C(=O)c2cc3c(=O)[nH]c4ccc(C)cc4c3s2)c1` as the compound, how does the activity (quench increase) read?
A: 15.5% (active)

Q: Which activity (quench increase) does the source give for `O=C(CN1CCOCC1)Nc1cccc([N+](=O)[O-])c1` here?
A: -2.49% (inactive)

Q: For `CCN(CC)c1ccc(/C=N/NC(=O)c2cnccn2)c(O)c1`, which activity (quench increase) is on record?
A: 19.1% (active)

Q: With `C[C@H](CO)N1C[C@H](C)[C@@H](CN(C)C(=O)C2CC2)Oc2ncc(-c3cccc(C#N)c3)cc2C1=O` as the compound, how does the activity (quench increase) read?
A: 0.111% (inactive)

Q: For `C[C@H]1CN([C@@H](C)CO)S(=O)(=O)c2ccc(C3=CCCCC3)cc2O[C@@H]1CN(C)Cc1ccccc1`, which activity (quench increase) is on record?
A: -0.755% (inactive)

Q: For `C[C@H](CO)N1C[C@H](C)[C@@H](CN(C)S(=O)(=O)c2ccccc2)Oc2ncc(-c3ccncc3)cc2C1=O`, which activity (quench increase) is on record?
A: 0.7% (inactive)

Q: For `C[C@@H]1CN([C@H](C)CO)C(=O)c2cccc(NC(=O)Nc3ccccc3)c2O[C@@H]1CN(C)C(=O)NC1CCCCC1`, which activity (quench increase) is on record?
A: -1.15% (inactive)

Q: For `O=C1CN(S(=O)(=O)Cc2ccccc2)C[C@@H]2[C@@H](c3ccc(C#Cc4ccccc4)cc3)[C@@H](CO)N12`, which activity (quench increase) is on record?
A: 7.93% (inactive)

Q: With `CO[C@@H](CN(C)S(=O)(=O)c1ccccc1)[C@H](C)CN(Cc1ccccc1Cl)[C@H](C)CO` as the compound, how does the activity (quench increase) read?
A: -3.7% (inactive)

Q: With `COc1cccc(-c2ccc3c(c2)O[C@@H](CN(C)Cc2ccncc2)[C@H](C)CN([C@H](C)CO)S3(=O)=O)c1` as the compound, how does the activity (quench increase) read?
A: 3.64% (inactive)

Q: Which activity (quench increase) does the source give for `CN(CC(=O)Nc1ccc(Cl)cc1)C(=O)CNC(=O)c1ccc2ccccc2c1` here?
A: -7.73% (inactive)

Q: Which activity (quench increase) does the source give for `C[C@H](CO)N1C[C@H](C)[C@H](CN(C)C(=O)Nc2ccccc2)Oc2ccc(NC(=O)C3CC3)cc2CC1=O` here?
A: 1.47% (inactive)

Q: Which activity (quench increase) does the source give for `Cc1cccc(C(=O)OCC(=O)NCC(C)C)c1O` here?
A: 0.752% (inactive)

Q: With `COc1cc(OC)cc(C(=O)N[C@H](C(=O)NNC(=O)c2ccc(Br)cc2)C(C)C)c1` as the compound, how does the activity (quench increase) read?
A: -1.77% (inactive)

Q: With `Cc1noc(C)c1NC(=O)Nc1ccc2c(c1)CC(=O)N([C@@H](C)CO)C[C@H](C)[C@@H](CN(C)CC1CCCCC1)O2` as the compound, how does the activity (quench increase) read?
A: 0.161% (inactive)

Q: With `COc1ccc(/C=C2\CCc3ccccc3C2=O)c(OC)c1OC` as the compound, how does the activity (quench increase) read?
A: -2.36% (inactive)

Q: Which activity (quench increase) does the source give for `Cc1ccc(S(=O)(=O)N(C)C[C@@H]2Oc3c(NC(=O)Nc4ccc(F)cc4)cccc3C(=O)N([C@H](C)CO)C[C@H]2C)cc1` here?
A: 0.333% (inactive)

Q: Which activity (quench increase) does the source give for `CC(C)NC(=O)N(C)C[C@H]1Oc2ccc(NC(=O)Cn3cnnn3)cc2CC(=O)N([C@H](C)CO)C[C@H]1C` here?
A: -1.17% (inactive)

Q: Which activity (quench increase) does the source give for `CCOc1ccc(NC(=O)CCNC(=O)c2ccc(Br)cc2)cc1` here?
A: -1.36% (inactive)

Q: Which activity (quench increase) does the source give for `O=C(c1ccccn1)N1CC[C@@H]2[C@H]1c1cc(-c3ccccc3)ccc1N[C@@H]2CO` here?
A: -1.72% (inactive)

Q: For `Cn1cc(C2OC(=O)c3ccccc32)c2ccccc21` (centres undefined), which activity (quench increase) is on record?
A: 1.54% (inactive)

Q: For `CC(C)Cc1ccc(-c2cc3nc(NCc4cccc(Cl)c4)ccn3n2)cc1`, which activity (quench increase) is on record?
A: 8.67% (active)

Q: For `CC[N+]1(CC)CC2=Cc3ccccc3CC2C1` (centres undefined), which activity (quench increase) is on record?
A: 13.8% (active)

Q: Which activity (quench increase) does the source give for `C[C@H](CO)N1C[C@H](C)[C@@H](CN(C)C(=O)NC2CCCCC2)Oc2c(NC(=O)Nc3ccc(F)cc3)cccc2C1=O` here?
A: 3.54% (inactive)

Q: Which activity (quench increase) does the source give for `C[C@H]1CN([C@@H](C)CO)C(=O)c2cccc(NC(=O)Nc3ccc(C(F)(F)F)cc3)c2O[C@H]1CN(C)C(=O)NC1CCCCC1` here?
A: 8.85% (active)

Q: For `CCCC(=O)Nc1ccc2c(c1)OC[C@H](C)N(S(=O)(=O)c1cn(C)cn1)C[C@@H](C)[C@H](OC)CN(C)C2=O`, which activity (quench increase) is on record?
A: -4.43% (inactive)

Q: For `COc1ccc(S(=O)(=O)Nc2ccc3c(c2)C(=O)N([C@H](C)CO)C[C@H](C)[C@@H](CN(C)Cc2ccc(-c4ccccc4)cc2)O3)cc1`, which activity (quench increase) is on record?
A: 1.93% (inactive)

Q: With `O=C(C[C@H]1CC[C@H]2[C@@H](COC[C@@H](O)CN2C(=O)c2ccc3c(c2)OCO3)O1)NC1Cc2ccccc2C1` as the compound, how does the activity (quench increase) read?
A: 3.06% (inactive)

Q: With `O=C(C1CC1)N1CC(=O)N2[C@H](CO)[C@@H](c3ccc(-c4ccccc4F)cc3)[C@@H]2C1` as the compound, how does the activity (quench increase) read?
A: 11.5% (active)

Q: For `CCCNC(=O)Nc1ccc2c(c1)C(=O)N(C)C[C@H](OC)[C@H](C)CN(Cc1cccnc1)[C@@H](C)CO2`, which activity (quench increase) is on record?
A: -2.17% (inactive)

Q: For `COc1ccc(NC(=O)N(C)C[C@H]2OCCCC[C@H](C)Oc3ccc(NC(=O)NC4CCCCC4)cc3C(=O)N([C@@H](C)CO)C[C@@H]2C)cc1`, which activity (quench increase) is on record?
A: -0.706% (inactive)

Q: Which activity (quench increase) does the source give for `COc1ccc(CN(C)C[C@@H]2OCCCC[C@@H](C)Oc3ccc(NC(=O)Nc4ccc(OC)cc4)cc3C(=O)N([C@@H](C)CO)C[C@@H]2C)cc1` here?
A: -0.139% (inactive)

Q: For `C[C@H](NC(=O)C[C@@H]1C[C@@H]2c3cc(NS(=O)(=O)c4ccc(F)cc4)ccc3O[C@@H]2[C@@H](CO)O1)c1ccccc1`, which activity (quench increase) is on record?
A: 0.793% (inactive)

Q: For `Cc1ccc(NC(=O)CN(C)CC(=O)Nc2cccc(F)c2)cc1[N+](=O)[O-]`, which activity (quench increase) is on record?
A: 1.68% (inactive)

Q: For `CCCN1[C@H](C(=O)N2CCCCC2)[C@@H](CO)[C@@H]2Cn3c(ccc(-c4ccccc4F)c3=O)[C@@H]21`, which activity (quench increase) is on record?
A: 1.6% (inactive)

Q: Which activity (quench increase) does the source give for `CCCN1[C@H](C(=O)N2CCOCC2)[C@@H](CO)[C@@H]2Cn3c(ccc(/C=C/c4ccccc4)c3=O)[C@@H]21` here?
A: 9.23% (active)

Q: Which activity (quench increase) does the source give for `CO[C@H]1CN(C)C(=O)c2ccc(NC(=O)c3cccc(F)c3)cc2OC[C@H](C)N(CC2CC2)C[C@@H]1C` here?
A: -0.247% (inactive)

Q: With `CNC[C@H]1Oc2ccc(NC(=O)Nc3ccc(F)cc3)cc2C(=O)N([C@@H](C)CO)C[C@@H]1C` as the compound, how does the activity (quench increase) read?
A: 2.71% (inactive)

Q: Which activity (quench increase) does the source give for `C[C@@H]1CN([C@@H](C)CO)S(=O)(=O)c2ccc(-c3ccc(F)cc3)cc2O[C@@H]1CN(C)CC1CC1` here?
A: 2.11% (inactive)

Q: For `COc1ccc2c(C)c(CCC(=O)NC3CC3)c(=O)oc2c1C`, which activity (quench increase) is on record?
A: 2.05% (inactive)

Q: For `CC(C)(C)[S@@](=O)N1Cc2cc(C(=O)N3CCOCC3)nc(-c3cccc(-c4ccc(C#N)cc4)c3)c2[C@H]1CCO`, which activity (quench increase) is on record?
A: 1.68% (inactive)

Q: Which activity (quench increase) does the source give for `O=C(NCCC1CCCCN1S(=O)(=O)c1cccs1)C(=O)Nc1ccc(F)cc1F` (centres undefined) here?
A: 8.8% (active)
